For one test, the system named is CRL-7250. Briefly: Cytotoxic Profiling of Annotated Libraries Using Quantitative High-Throughput Screening (AID 1296008). On max response: on the % scale 0 is the no-effect control and ±100 the full control effect. To be noted: Five cell lines viability, CellTiter-Glo ATP luminescence, 48-72 h; active compounds read low. Put shortly: (§1)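 Cells exposed to compounds for 48 or 72 hr at 37 degrees Celsius. Viability read as ATP-coupled luminescence with CellTiter-Glo after 10 min at room temperature.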

The next test concerns HEK293. The description is as above. To be noted: Five cell lines viability, CellTiter-Glo ATP luminescence, 48-72 h; active compounds read low. Put shortly:
as §1
A general note: Cellular ATP, detected with luciferase, serves as a proxy for viable cell number.

Test [1] deals with HaCat. Described as above. To be noted: Five cell lines viability, CellTiter-Glo ATP luminescence, 48-72 h; active compounds read low. Summed up:
as §1

For a further test, the system named is NIH3T3. The test is described as above. Particulars: Five cell lines viability, CellTiter-Glo ATP luminescence, 48-72 h; active compounds read low. Put shortly:
as §1

Another test concerns TAB109. Briefly: qHTS profiling for inhibitors of Plasmodium falciparum proliferation (AID 504749). Further: potency means the concentration at half of the fitted maximal effect. To be noted: P. falciparum in erythrocytes, SYBR Green DNA, 72 h; series mostly up to 28.7 µM. Summed up: (§2)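 Readout was DNA-dye fluorescence from lysed cultures, ex 485/em 535 nm. Parasitized red cells had grown 72 h with compound; data scaled between 0.29 uM artemisinin and DMSO wells and corrected using vehicle-only plates.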

The subject of a further test is TAB113. The test is described as above. Particulars: P. falciparum in erythrocytes, SYBR Green DNA, 72 h; series mostly up to 28.7 µM. Summed up:
as §2

The next test deals with TAB165. The description is as above. Particulars: P. falciparum in erythrocytes, SYBR Green DNA, 72 h; series mostly up to 28.7 µM. Put shortly: as §2
For test [2], the system named is HACAT. Put plainly: qHTS assay to identify novel small-molecules to repurpose for Merkel cell carcinoma treatment (AID 1296009). Particulars: MCC and control cell lines, CellTiter-Glo viability, 72 h; at 44.8 µM (top of the series) unless noted. Put shortly: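 Cells were incubated with compound for 72 hr at 37 degree celsius before CellTiter-Glo addition. Luminescence was normalized with no-cell wells as full cytotoxicity and DMSO as baseline.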
In general terms: In qHTS, concentration-response curves come from the screen itself.

Another test deals with W2. Put plainly: qHTS profiling for inhibitors of Plasmodium falciparum proliferation (AID 504749). Further: potency means the concentration at half of the fitted maximal effect. To be noted: P. falciparum in erythrocytes, SYBR Green DNA, 72 h; series mostly up to 28.7 µM. Summed up:
as §2

The structures appear in SMILES notation. Records with an inconclusive call do not appear. A number with no mark means an inactive call. The source made the active and inactive calls. The call rests on the fitted dose curve; in most records, active means well fitted inhibition curve with a large enough effect; inconclusive means small, poorly fitted or top-dose-only effect; inactive means flat fitted curve, though single readings scatter.
Further: nearly all actives have a fitted effect of over 60% in size.

Take `NS(=O)(=O)c1cc(C2(O)NC(=O)c3ccccc32)ccc1Cl` (stereo not given): the max response was -0.145% in the test on CRL-7250, -4.45% with HEK293 and 3.24% with HaCat [1]. Also, in the test with NIH3T3, the outcome was inactive.

With `CCCNC(C)(C)COC(=O)c1ccccc1`, the Potency entry with TAB109, in the test with TAB113 and in the test on TAB165 was “inactive” throughout. Also, the max response in the test with CRL-7250 is -0.75%; in the test with HEK293, 3.12%; in the test on NIH3T3 it was 4.95%. The outcome in the test with HaCat [1] and in the test with HACAT [2] was inactive.

For `CCN(CC)CCOC(=O)C(c1ccccc1)c1ccccc1`, the Potency entry in the test with TAB109, with TAB113 and with TAB165 was “inactive” each time. Also, in the test with W2, the Potency is 7570 nM (active). The max response was 4.76% with CRL-7250, -4.53% in the test with HEK293, -2.12% in the test with HaCat [1] and -4.35% with NIH3T3.

On to `CC1(C)S[C@@H]2[C@H](N=CN3CCCCCC3)C(=O)N2[C@H]1C(=O)O`, for which the max response was -6.32% in the test on CRL-7250 and -2.19% in the test with HEK293. Moreover, the result in the test on HaCat [1], with NIH3T3 and with HACAT [2] was inactive.

As for `O=C(O)Cc1cn(-c2ccccc2)nc1-c1ccc(Cl)cc1`, the Potency result in the test on TAB109, in the test on TAB113, with TAB165 and with W2 was “inactive” throughout. Moreover, the max response was 3.22% in the test on CRL-7250, -24% with HaCat [1] and 4.05% in the test on NIH3T3. Moreover, in the test with HEK293, the compound was called inactive.

As for `CC(=O)NCc1c(I)c(NC(C)=O)c(I)c(C(=O)O)c1I`, the Potency result in the test on TAB109, in the test on TAB113, in the test on TAB165 and with W2 was “inactive” each time. Also, the max response in the test on CRL-7250 was 3.86%; with HEK293 it was -1.82%; in the test on HaCat [1] it was -5.93%; with NIH3T3, -4.33%.

On to `COc1ccc(NS(=O)(=O)c2ccc(N)cc2)nn1`, for which the Potency result with TAB109, in the test on TAB113, with TAB165 and in the test with W2 was “inactive” in each case. Moreover, the max response with CRL-7250 was 3.69%; in the test on NIH3T3, -9.1%. Further, the compound was classed as inactive in the test on HEK293, with HaCat [1] and in the test on HACAT [2].

`CCOC(N)=O`: the Potency entry in the test on TAB109, with TAB113, in the test with TAB165 and with W2 was “inactive” in each case. The max response in the test with CRL-7250 was 1.79%; in the test with HEK293 it was -1.46%; with HaCat [1], -12.1%. Also, the call in the test on NIH3T3 was inactive.

As for `CN[C@@H]1[C@H](O)[C@H](NC)[C@H]2O[C@@]3(O)C(=O)C[C@@H](C)O[C@H]3O[C@@H]2[C@H]1O`, the max response is -3.95% in the test on CRL-7250, 1.03% with HEK293, 0.231% with HaCat [1] and 2.69% in the test with NIH3T3.

For `O=C(O)C(S)C(S)C(=O)O` (stereo not given), the max response was -6.2% with CRL-7250, -7.93% in the test with HEK293 and 3.59% with HaCat [1]. The outcome in the test with NIH3T3 was inactive.

With `COc1ccccc1Oc1c(NS(=O)(=O)c2ccc(C(C)(C)C)cc2)nc(-c2ncccn2)nc1OCCO`, the Potency entry in the test with TAB109 is “inactive”. Besides, the max response in the test on CRL-7250 was -3.53%; in the test on HEK293, -4.43%. Besides, the compound was classed as inactive in the test on HaCat [1], in the test with NIH3T3 and in the test on HACAT [2].

In the case of `CC1(C)[C@@H](OC(=O)CCC(=O)O)CC[C@]2(C)[C@H]3C(=O)C=C4[C@@H]5C[C@@](C)(C(=O)O)CC[C@]5(C)CC[C@@]4(C)[C@]3(C)CC[C@@H]12`, the max response in the test with CRL-7250 was -5.85%; in the test on HEK293 it was -0.807%; with HaCat [1], 2.22%. The compound was called inactive in the test with NIH3T3.

With `CCCCCCCCCCOc1cc2c(=O)c(C(=O)OCC)c[nH]c2cc1OCC`, the Potency in the test with TAB109 is 2.5 nM (active); with TAB113 it was 2.8 nM (active); in the test on TAB165, 1.3 nM (active); in the test with W2 it was 1.7 nM (active). The compound was called inactive in the test on CRL-7250 and with HEK293. In addition, the figures for the max response in the test with HaCat [1] and in the test with NIH3T3 were -5.57% and -1.43%, respectively.

Turning to `C=CCOc1ccccc1OCC(O)CNC(C)C` (stereo not given), the values for the max response in the test with CRL-7250, with HEK293 and with NIH3T3 were -3.74%, 3.92% and 4.04%, respectively. In addition, the compound was classed as inactive in the test with HaCat [1] and in the test with HACAT [2].

In the case of `OCc1ccc(Cl)cc1Cl`, the Potency entry in the test on TAB109, with TAB113, with TAB165 and with W2 was “inactive” in each case. Moreover, the outcome in the test with CRL-7250, in the test with HaCat [1], with NIH3T3 and with HACAT [2] was inactive. Further, in the test with HEK293, the max response is -6.19%.

Turning to `OCCN1C[C@H](O)[C@@H](O)[C@H](O)[C@H]1CO`, the max response in the test with CRL-7250 is 0.57%; in the test on HaCat [1] it was -0.066%; in the test on NIH3T3 it was -3.52%. Further, the outcome in the test with HEK293 was inactive.

Regarding `NS(=O)(=O)c1cc2c(cc1C(F)(F)F)NCNS2(=O)=O`, the Potency result with TAB109, in the test with TAB113, in the test with TAB165 and in the test with W2 was “inactive” each time. Besides, the max response with CRL-7250 was -22.8%; with HEK293, -7.43%; in the test on HaCat [1], 2.79%; in the test on NIH3T3 it was -4.18%.

On to `CC(C)=CCC/C(C)=C/CO`, for which the Potency entry in the test on TAB109, with TAB113, in the test with TAB165 and in the test on W2 was “inactive” throughout. Also, the compound was classed as inactive in the test with CRL-7250 and in the test on HEK293. In addition, the results for the max response in the test on HaCat [1] and with NIH3T3 were -2.14% and -13.7%, respectively.

For the compound `COc1ccccc1OC(=O)Oc1ccccc1OC`, the Potency result with TAB109, in the test with TAB113, with TAB165 and with W2 was “inactive” each time. Moreover, the call with CRL-7250, in the test with HaCat [1] and in the test with HACAT [2] was inactive. Also, the max response in the test with HEK293 is -4.48%; in the test on NIH3T3, 0.277%.

With `CC(=O)NS(=O)(=O)c1ccc(N)cc1`, the Potency result in the test on TAB109, with TAB113, in the test with TAB165 and in the test on W2 was “inactive” in each case. Also, the max response in the test on CRL-7250 was -3.19%; with HEK293 it was -5.52%; in the test on NIH3T3, -1.48%. Also, the result in the test with HaCat [1] and with HACAT [2] was inactive.

On to `NNC(=O)CP(=O)(c1ccccc1)c1ccccc1`, for which the Potency entry with TAB109, with TAB113 and in the test on TAB165 was “inactive” throughout. The figures for the max response in the test on CRL-7250, in the test with HEK293 and in the test on NIH3T3 were -0.948%, 0.687% and -3.5%, respectively. The compound was classed as inactive in the test with HaCat [1] and in the test with HACAT [2].

On to `O=C(NCC(O)CO)c1c(I)c(C(=O)NCC(O)CO)c(I)c(N(CCO)C(=O)CO)c1I` (stereo not given), for which the values for the max response in the test on CRL-7250, with HEK293 and in the test on NIH3T3 were -2.46%, -0.64% and 2.96%, respectively. Also, the call with HaCat [1] and with HACAT [2] was inactive.

With `CC(C)CCOC(=O)c1ccc(N(C)C)cc1`, the Potency entry with TAB109, in the test with TAB113, in the test with TAB165 and in the test with W2 was “inactive” throughout. Besides, the max response with CRL-7250 was -21%; in the test with HEK293, -23.8%; in the test on HaCat [1] it was -5.98%; in the test with NIH3T3, -25.1%.

For the compound `C[N+]1(C)CCCC(OC(=O)C(O)(c2ccccc2)c2ccccc2)C1` (stereo not given), the max response with CRL-7250 was 2.14%; in the test on HEK293 it was -3.74%; in the test on NIH3T3 it was 4.37%. For the same compound, the compound was classed as inactive in the test on HaCat [1] and in the test with HACAT [2].

In the case of `Cc1ccc(S(=O)(=O)NC(=O)NC2CCCCCCC2)cc1`, the Potency entry with TAB109, in the test on TAB113, in the test with TAB165 and in the test on W2 was “inactive” each time. The figures for the max response in the test on CRL-7250, in the test on HEK293 and in the test with NIH3T3 were -5.06%, 4.09% and 3.55%, respectively. For the same compound, the outcome in the test with HaCat [1] and in the test with HACAT [2] was inactive.

In the case of `CN1CCCN=C1COC(=O)C(O)(c1ccccc1)C1CCCCC1` (stereo not given), the Potency result in the test on TAB109, in the test on TAB113, with TAB165 and in the test with W2 was “inactive” each time. Besides, the max response is -8.2% in the test on CRL-7250 and -8.47% in the test with HEK293. Besides, the compound was called inactive in the test on HaCat [1], in the test with NIH3T3 and in the test on HACAT [2].

As for `O=C(/C=C/c1ccc(O)c(O)c1)O[C@@H]1C[C@@](OC(=O)/C=C/c2ccc(O)c(O)c2)(C(=O)O)C[C@@H](O)[C@@H]1O`, the max response with CRL-7250 was -6.43%; in the test with HEK293 it was -4.83%; in the test on NIH3T3 it was -0.0883%. Moreover, the compound was classed as inactive with HaCat [1] and with HACAT [2].

The values are drawn from PubChem BioAssay (NCATS).
